Measurements taken from PubChem BioAssay (Tox21).
Results filed as inconclusive are left out. Active and inactive are the calls of the source. Unless noted, the call rests on the fitted dose curve; in most records, active means well fitted curve in the direction sought with a large enough effect in the repeat runs; inconclusive means weak or mixed curves; inactive means no such curve, though single readings can be large; an effect the other way counts as inactive or inconclusive. Where a SMILES comes first, the peptide text is derived from it. [ ]: non-standard residue; d: D form. pGlu = O=C1CC[C@@H](C(=O)O)N1

How the values were obtained:
[1] = qHTS assay to identify small molecule antagonists of the estrogen related receptor (ERR) signaling pathway from Tox21 library - cell viability counter screen (AID 1224834); further: nearly all actives have a fitted effect of over 30% in size
How it was run: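 ERR reporter cells, 2,000 per well, rested 6 h, then exposed to compound in DMSO for 17.5 hours at 37 C. Viability read as fluorescence after 30 min with CellTiter-Fluor.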

[2] = biological target: Luciferin 4-monooxygenase (Photinus pyralis) (UniProt P08659); assay: qHTS assay to identify small molecule inhibitors of firefly luciferase (AID 1224835); further: nearly all actives have a fitted effect of over 25% in size; further: potency means the concentration at half of the fitted maximal effect
Chain of Luciferin 4-monooxygenase (Photinus pyralis) (P08659 whole entry, looked up): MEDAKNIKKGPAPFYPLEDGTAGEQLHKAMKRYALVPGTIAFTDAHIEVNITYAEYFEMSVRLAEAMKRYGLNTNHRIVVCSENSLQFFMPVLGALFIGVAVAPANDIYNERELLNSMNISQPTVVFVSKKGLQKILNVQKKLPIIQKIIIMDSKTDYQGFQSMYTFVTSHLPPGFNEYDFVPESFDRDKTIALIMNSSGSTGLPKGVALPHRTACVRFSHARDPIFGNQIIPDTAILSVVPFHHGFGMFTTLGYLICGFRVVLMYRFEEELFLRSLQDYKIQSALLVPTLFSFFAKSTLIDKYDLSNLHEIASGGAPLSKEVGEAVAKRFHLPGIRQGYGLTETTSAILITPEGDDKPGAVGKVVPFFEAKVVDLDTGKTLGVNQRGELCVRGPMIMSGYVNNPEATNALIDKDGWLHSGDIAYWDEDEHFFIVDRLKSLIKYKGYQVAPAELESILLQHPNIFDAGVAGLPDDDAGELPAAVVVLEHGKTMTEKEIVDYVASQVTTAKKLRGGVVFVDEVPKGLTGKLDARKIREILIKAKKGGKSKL
How it was run: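 Quantitative HTS format; KM concentrations of both substrates. Purified P. pyralis FLuc activity quantified from luminescence images.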

[3] = qHTS assay to identify small molecule agonists of the constitutive androstane receptor (CAR) signaling pathway - cell viability counter screen (AID 1224836); further: series mostly up to about 92 µM; nearly all actives have a fitted effect of over 45% in size
How it was run: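 Using CellTiter-Fluor, viability of HepG2 cells harbouring hCAR and CYP2B6-2.2kb was measured following 23 h incubation with a 15-concentration compound series plus PK11195 (0.75 uM final).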

[4] = qHTS assay to identify small molecule antagonists of the constitutive androstane receptor (CAR) signaling pathway - cell viability counter screen (AID 1224837); further: series mostly up to about 92 µM; nearly all actives have a fitted effect of over 45% in size
How it was run: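 HepG2 cells stably carrying hCAR and CYP2B6-2.2kb reporter, stimulated with 50 nM CITCO and compounds at 15 concentrations for 23 h at 37 C. Viability measured by CellTiter-Fluor fluorescence.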

[5] = biological target: Nuclear receptor subfamily 1 group I member 3 (Homo sapiens) (UniProt Q14994); assay: qHTS assay to identify small molecule antagonists of the constitutive androstane receptor (CAR) signaling pathway (AID 1224838); further: nearly all actives have a fitted effect of over 40% in size
Chain of Nuclear receptor subfamily 1 group I member 3 (Homo sapiens) (Q14994 whole entry, looked up): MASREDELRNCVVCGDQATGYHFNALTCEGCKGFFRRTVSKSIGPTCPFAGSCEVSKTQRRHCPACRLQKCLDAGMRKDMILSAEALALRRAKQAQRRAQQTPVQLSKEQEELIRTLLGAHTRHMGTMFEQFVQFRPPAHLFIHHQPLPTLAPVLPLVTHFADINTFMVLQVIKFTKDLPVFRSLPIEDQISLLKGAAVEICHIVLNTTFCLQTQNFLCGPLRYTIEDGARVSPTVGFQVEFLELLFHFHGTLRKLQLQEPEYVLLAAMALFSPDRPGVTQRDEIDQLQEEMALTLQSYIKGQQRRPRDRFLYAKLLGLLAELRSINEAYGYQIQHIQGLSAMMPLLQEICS
How it was run: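 HepG2 cells stably carrying hCAR and a CYP2B6-2.2kb luciferase reporter, seeded 4 hrs before compound (15 concentrations). Stimulated with 50 nM CITCO for 24 hr at 37 C. ONE-Glo luminescence read after 30 min at room temperature.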

[6] = biological target: Nuclear receptor subfamily 1 group I member 3 (Homo sapiens) (UniProt Q14994); assay: qHTS assay to identify small molecule agonists of the constitutive androstane receptor (CAR) signaling pathway (AID 1224839); further: series mostly up to about 92 µM; nearly all actives have a fitted effect of over 15% in size
How it was run: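 Double-stable HepG2 cells (hCAR, CYP2B6-2.2kb) seeded 4 h before compound addition. Exposure 24 h with 0.75 uM PK11195 final. Luciferase detected by ONE-Glo.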

[7] = qHTS assay to identify small molecule antagonists of the estrogen related receptor signaling pathway with the pleiotropic PPARgamma coactivator (PGC) from Tox21 10K library - cell viability counter screen (AID 1224840; active means well fitted cell-killing curve with a large enough effect in the repeat runs, not every such curve was filed as active; further: nearly all actives have a fitted effect of over 40% in size)
How it was run: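 PGC/ERR cells (2,000/well) plated 6 h, then compound-treated for 17.5 h at 37 C. Viability measured by CellTiter-Fluor fluorescence after 30 min at 37 C, multiplexed with the pathway assay.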

[8] = qHTS assay to identify small molecule antagonists of the estrogen related receptor signaling pathway with the pleiotropic PPARgamma coactivator (PGC) from Tox21 10K library (AID 1224841; call rule not given here; further: series mostly up to about 92 µM; actives are mostly falling curves and most rising ones were filed inactive; nearly all actives have a fitted effect of over 50% in size)
How it was run: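 PGC/ERR cell line, 2,000 cells/well, pre-incubated 6 hours at 37 C, then exposed to compounds for 18 hours at 37 C; luciferase read with One-Glo luminescence after 30 min at room temperature.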

[9] = qHTS assay to identify small molecule agonists of the estrogen related receptor signaling pathway with the pleiotropic PPARgamma coactivator (PGC) from Tox21 10K library (AID 1224842); further: nearly all actives have a fitted effect of over 15% in size
How it was run: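 PGC/ERR reporter cells (NTP line) were seeded 2,000 per well, rested 6 h at 37 C/5% CO2, then pin-dosed with compounds in DMSO for 18 h at 37 C; luciferase read by One-Glo luminescence after 30 min at room temperature.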

[10] = qHTS assay to identify small molecule agonists of the hypoxia (HIF-1) signaling pathway - cell viability counter screen (AID 1224844; calls by dose curve; further: nearly all actives have a fitted effect of over 50% in size)
How it was run: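 HRE-bla ME-180 cells, 2,000/well in 0.5% dialyzed FBS medium, treated 17 h at 37C with compounds. Viability read in the same wells as the bla reporter, by CellTiter-Glo luminescence after 30 min at room temperature.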

[11] = qHTS assay to identify small molecule agonists of H2AX (AID 1224845; active means well fitted activation curve with a large enough effect in the signal ratio in the repeat runs, not every such curve was filed as active; the % refers to the signal ratio)
How it was run: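 Wild-type CHO-K1 cells plated overnight, then exposed 3 hr at 37C to compounds at 15 concentrations (0.76% DMSO). Lysed, then HTRF anti-pH2AX(S139)-cryptate/anti-H2AX-d2 detection after 24 hr at room temperature; emissions 665 and 620 nm.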

[12] = qHTS assay to identify small molecule agonists of the hypoxia (HIF-1) signaling pathway (AID 1224846; active means well fitted activation curve with a large enough effect in the signal ratio in the repeat runs, not every such curve was filed as active; the % refers to the signal ratio)
How it was run: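 HRE-bla ME-180 beta-lactamase reporter cells in medium with 0.5% dialyzed FBS, pre-incubated 5 h then exposed to compounds 17 h at 37C, 5% CO2; reporter induction read with CCF4-AM FRET substrate.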

[13] = qHTS assay to identify small molecule agonists of H2AX - cell viability counter screen (AID 1224847; calls by dose curve; further: top concentration of the series differs between compounds; nearly all actives have a fitted effect of over 30% in size)
How it was run: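 Quantitative HTS viability measurement: CHO-K1 wild-type cells in serum (10% FBS) medium, short 3 hr drug exposure at 37C with 0.76% DMSO, CellTiter-Glo luminescent detection.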

[14] = qHTS assay to identify small molecule antagonists of the estrogen related receptor (ERR) signaling pathway from Tox21 library (AID 1224848); further: nearly all actives have a fitted effect of over 50% in size
How it was run: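 Screening used an ERR reporter line supplied by NTP, exposed for 18 h at 37 C to library compounds delivered in DMSO. Signal was luciferase luminescence developed with ONE-Glo at room temperature for 30 min.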

[15] = qHTS assay to identify small molecule agonists of the estrogen related receptor (ERR) signaling pathway from Tox21 library (AID 1224849; calls by dose curve; further: nearly all actives have a fitted effect of over 15% in size)
How it was run: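 ERR reporter cells (NTP line) pre-incubated 6 hours at 37 C, then exposed to compounds for 18 hours at 37 C. ONE-Glo luciferase luminescence was read after 30 minutes at room temperature.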

[16] = qHTS RealTime-Glo MT Cell Viability Assay in HepG2 cells - 24 hour (AID 1224867); further: nearly all actives have a fitted effect of over 50% in size
How it was run: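 Cells + NanoLuc/prosubstrate dispensed (600 cells/well) → 5 h at 37 C/5% CO2 → compounds in DMSO transferred → 40 h incubation at 37 C, luminescence read at 0, 8, 16, 24, 32, 40 h.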

[17] = qHTS RealTime-Glo MT Cell Viability Assay in HEK293 cells - 32 hour (AID 1224868)
How it was run: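 Tox21 10K qHTS, HEK293, 600 cells/well, RealTime-Glo reagent co-dispensed with cells; 5 h preincubation, compound by pintool, 37 C, luminescence at 0–40 h.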

[18] = A CellTox Green Cytotoxicity Assay to monitor cytotoxicity in HEK293 cells - 0 hour (AID 1224869); further: nearly all actives have a fitted effect of over 50% in size
How it was run: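 HEK293 cells, 600/well, were preincubated 5 hours and then exposed to compounds at 37 C for up to 40 hours. A cell-impermeant cyanine dye staining dead-cell DNA was read by fluorescence at 0, 8, 16, 24, 32 and 40 h time points.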

[19] = qHTS RealTime-Glo MT Cell Viability Assay in HepG2 cells - 40 hour (AID 1224870); further: nearly all actives have a fitted effect of over 50% in size
How it was run: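 HepG2 cells mixed with RealTime-Glo MT reagents (NanoLuc plus cell-permeant prosubstrate) were seeded at 600 cells/well, incubated 5 h at 37 C/5% CO2, then pinned with compounds in DMSO; nonlytic luminescence tracked viability during 40 h treatment.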

[20] = biological target: Thyrotropin receptor (Homo sapiens) (UniProt P16473); assay: qHTS assay to identify small molecule agonists of the thyroid stimulating hormone receptor (TSHR) signaling pathway (AID 1224843; calls by dose curve; further: nearly all actives have a fitted effect of over 45% in size)
Chain of Thyrotropin receptor (Homo sapiens) (P16473 whole entry, looked up): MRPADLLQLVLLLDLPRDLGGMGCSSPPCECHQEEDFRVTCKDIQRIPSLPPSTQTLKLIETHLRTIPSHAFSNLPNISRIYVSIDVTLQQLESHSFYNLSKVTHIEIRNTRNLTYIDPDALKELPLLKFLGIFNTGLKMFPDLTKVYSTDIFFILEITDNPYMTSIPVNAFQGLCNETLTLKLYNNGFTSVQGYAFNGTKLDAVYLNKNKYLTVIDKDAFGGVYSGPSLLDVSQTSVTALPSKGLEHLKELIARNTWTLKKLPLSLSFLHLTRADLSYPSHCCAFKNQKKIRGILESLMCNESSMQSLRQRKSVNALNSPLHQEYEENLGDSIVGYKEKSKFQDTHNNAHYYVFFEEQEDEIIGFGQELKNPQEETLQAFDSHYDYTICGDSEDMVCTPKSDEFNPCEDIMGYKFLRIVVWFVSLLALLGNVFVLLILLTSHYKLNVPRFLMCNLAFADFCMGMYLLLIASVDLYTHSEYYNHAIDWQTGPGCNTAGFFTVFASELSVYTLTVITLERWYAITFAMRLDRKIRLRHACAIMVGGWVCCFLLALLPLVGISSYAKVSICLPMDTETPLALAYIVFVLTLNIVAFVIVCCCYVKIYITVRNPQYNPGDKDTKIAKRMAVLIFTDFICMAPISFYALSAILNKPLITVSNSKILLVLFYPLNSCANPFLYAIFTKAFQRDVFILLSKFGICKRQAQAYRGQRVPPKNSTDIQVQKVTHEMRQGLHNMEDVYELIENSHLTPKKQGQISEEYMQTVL
How it was run: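 Cell line HEK293 with TSHR; density 800/well. Exposure 30 min RT. Readout HTRF cAMP (cAMP-d2/anti-cAMP-cryptate), 1 h RT before reading.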

Measured: Potency

CC(C)c1ccc2ncccc2c1
active: [2] 31.7 µM
not listed: [20]
inactive: all other assays above

CC(=O)N1C[C@H](O)C[C@H]1C(=O)O
not listed: [8] | [9] | [14] | [15]
inactive: all other assays above

O=C(O)CC(C(=O)O)S(=O)(=O)O (stereo not given)
not listed: [16] | [19]
inactive: all other assays above

C=CCCC(=O)O
not listed: [17]
inactive: all other assays above

O=C(O)c1cc(C(=O)O)cc(C(=O)O)c1
not listed: [8] | [9] | [14] | [15]
inactive: all other assays above

CCCCCCCCCCCCCCCCCCO
not listed: [8] | [9] | [14] | [15]
inactive: all other assays above

C[C@H]1C[C@H]2[C@@H]3CCC4=CC(=O)C=C[C@]4(C)[C@H]3C(=O)C[C@]2(C)[C@@]1(O)C(=O)CO
not listed: [19] | [20]
inactive: all other assays above

CCOC(=O)COC(=O)c1ccccc1C(=O)OCC
inactive: all assays above

CCNC(=O)[C@@H]1CCCN1C(=O)[C@H](CCCN=C(N)N)NC(=O)[C@H](CC(C)C)NC(=O)CNC(=O)[C@H](Cc1ccc(O)cc1)NC(=O)[C@H](CO)NC(=O)[C@H](Cc1c[nH]c2ccccc12)NC(=O)[C@H](Cc1cnc[nH]1)NC(=O)[C@@H]1CCC(=O)N1 ([pGlu]HWSYGLRP-NHEt)
not listed: [17]
inactive: all other assays above

CC(COc1ccccc1)NN (stereo not given)
not listed: [17] | [19]
inactive: all other assays above

NC(=O)N[C@@H](CCC(=O)O)C(=O)O
not listed: [8] | [9] | [11] | [14] | [15]
inactive: all other assays above

C=CC(C)(CCC=C(C)C)OC(=O)CC (stereo not given)
not listed: [7] | [8] | [9] | [14] | [15]
inactive: all other assays above

O=S(=O)(O)c1cc(O)c(O)c(S(=O)(=O)O)c1
not listed: [8] | [9] | [11] | [14] | [15] | [17] | [20]
inactive: all other assays above

CC(CC=O)CC(C)(C)C (stereo not given)
not listed: [8] | [9] | [14] | [15] | [20]
inactive: all other assays above

C=COCC1CCC(COC=C)CC1 (stereo not given)
not listed: [7] | [17]
inactive: all other assays above
